12-hLO inh: blocks human 12-lipoxygenase activity. hit rate 0.12% among 150,000. AID 1452. Potency, µM (titrated, usually from 57.1 µM), inactives show at the top dose activity change, negative = inhibition, actives largely listed as inhibitors. purified 12-hLO, xylenol orange hydroperoxide absorbance; also: potency is read from the fitted curve at half-maximal effect; nearly all actives have a fitted effect of over 55% in size
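Hydroperoxide output read as Fe(III)-xylenol orange absorbance, 573-to-405 nm ratio, after 30 min reaction with 40 uM arachidonic acid. Enzyme: 150 nM purified human 12hLO, 15 min compound preincubation; 25 mM Hepes pH 7.0, room temperature.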
NPSR antag: antagonists of human neuropeptide S receptor cAMP signaling; CHO-NPSR cells, cAMP TR-FRET, antagonist mode; Potency, µM (doses to about 38.3 µM), for the others: at the top dose activity change, negative = inhibition, most hits filed as inhibitors; hit rate 1% among 220,000; Q6W5P4; also: potency is read from the fitted curve at half-maximal effect; nearly all actives have a fitted effect of over 50% in size
Target sequence (Q6W5P4 whole entry, looked up): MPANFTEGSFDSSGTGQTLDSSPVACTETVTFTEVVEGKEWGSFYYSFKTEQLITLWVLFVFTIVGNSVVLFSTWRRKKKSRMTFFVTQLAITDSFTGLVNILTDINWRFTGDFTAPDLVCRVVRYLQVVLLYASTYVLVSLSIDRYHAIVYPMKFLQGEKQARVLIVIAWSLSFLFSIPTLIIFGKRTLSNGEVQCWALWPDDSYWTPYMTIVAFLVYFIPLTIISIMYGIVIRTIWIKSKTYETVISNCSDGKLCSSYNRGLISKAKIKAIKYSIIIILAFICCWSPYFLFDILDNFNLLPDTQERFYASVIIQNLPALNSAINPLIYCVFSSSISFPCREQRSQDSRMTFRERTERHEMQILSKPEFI
IMPase cell inh: membrane-permeable compound that blocks inositol monophosphatase | 120,000 tested, under 10 active | P97697 | CHO-M1 cells, IP1 accumulation, HTRF TR-FRET ratio | inhibition (IP1 accumulation), % at 46.1 µM; active = well fitted curve in the direction sought with a large enough effect in the signal ratio, not every such curve was filed as active; inconclusive = small, poorly fitted or top-dose-only effect, or a change in a side signal; inactive = no such curve, though single readings can be large or run the other way; the % refers to the signal ratio;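 also: cells stimulated with carbachol in lithium chloride buffer; plate controls were DMSO basal wells for no effect and reference inhibitor wells for full effect; higher means more IMPase inhibition seen as more IP1 and lower FRET ratio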
Target sequence (P97697 whole entry, looked up): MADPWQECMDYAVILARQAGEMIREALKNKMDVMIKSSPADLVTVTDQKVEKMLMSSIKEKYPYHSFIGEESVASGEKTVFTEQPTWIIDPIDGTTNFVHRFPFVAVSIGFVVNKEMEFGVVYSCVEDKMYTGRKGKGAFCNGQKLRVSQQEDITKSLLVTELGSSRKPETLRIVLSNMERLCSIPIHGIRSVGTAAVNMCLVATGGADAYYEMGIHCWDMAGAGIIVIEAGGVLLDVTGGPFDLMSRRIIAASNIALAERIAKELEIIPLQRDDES
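Cellular IMPase inhibition is scored as a rise in cytosolic IP1, detected by competitive TR-FRET between d2-labelled IP1 and a europium anti-IP1 antibody. M1-expressing CHO cells were stimulated with carbachol for 30 min at 37C, with lithium (50 mM LiCl) present in the buffer.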
ALDH1A1 inh: inhibitors of human aldehyde dehydrogenase 1A1 | Purified ALDH1A1, NADH fluorescence, propionaldehyde substrate | Potency, µM (top dose mostly 75.3 µM), without a hit: at the top dose activity, negative = inhibition, most hits filed as inhibitors | hit rate 7.3% among 220,000 | AID 1030; active = well fitted inhibition curve with a large enough effect, not every such curve was filed as active; inconclusive = small, poorly fitted or top-dose-only effect, or another doubt; inactive = no such curve, though single readings can be large or run the other way;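 also: potency is read from the fitted curve at half-maximal effect; plate controls were no enzyme wells and a reference inhibitor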
IMPase Li cell: cell-permeable IMPase inhibitors with lithium potentiation; Potency, µM (titrated, usually from 59.4 µM), without a hit: at the highest dose activity, negative = IMPase inhibition, most hits filed as inhibitors; CHO-M1 cells, IP1 TR-FRET (IP-One), carbachol + lithium; hit rate 0.35% among 210,000;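 also: IP1 builds up when IMPase is blocked and the TR-FRET signal falls; potency is read from the fitted curve at half-maximal effect; plate controls were basal vehicle for no effect and high inhibitor control for full effect; nearly all actives have a fitted effect of over 50% in size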
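Concentration–response in CHO-M1 cells, lithium-potentiated; 30 min at 37C. IP1 detected by competitive TR-FRET after 10 min lysis at RT. Hill-fitted AC50.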
HPGD inh: HPGD (human) dehydrogenase inhibition; P15428; purified HPGD, NADH fluorescence kinetic, PGE2 substrate; Potency, µM, inactives show top-dose activity change, negative = inhibition, usual class: inhibitors; hit rate 4.3% among 150,000; active = well fitted inhibition curve with a large enough effect, not every such curve was filed as active; inconclusive = small, poorly fitted or top-dose-only effect, or another doubt; inactive = no such curve, though single readings can be large or run the other way; also: potency is read from the fitted curve at half-maximal effect
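20 nM HPGD preincubated 15 min at room temperature with compound in 50 mM Tris-HCl pH 8, 0.01% Tween 20. Started with 1 mM NAD+ and 30 uM prostaglandin E2; NADH fluorescence (360/450 nm) read 5 times over 30-s intervals, last minus first.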
Numbers without * were called inactive; [ ] = dose if it differs, or a comment. Compounds with a hit are over-represented: about 8.9% of the library has one in this group of screens. Unless noted, calls follow the shape of the dose curve; as a rule, active = well fitted curve in the direction sought with a large enough effect; inconclusive = small, poorly fitted or top-dose-only effect, or another doubt; inactive = no such curve, though single readings can be large; an effect the other way counts as inactive or inconclusive. Unless noted, % is scaled to controls: 0 for no effect and ±100 for the full control effect.

How did CCC(C)C(=O)Nc1ccc(OC)cc1OC (stereo not drawn) do in these assays?
12-hLO inh: 5.9%; NPSR antag: 0.8%[46.1 µM]; IMPase cell inh: -1.7; ALDH1A1 inh: 7.9%; IMPase Li cell: 7.4%[38.3 µM]; HPGD inh: 0.0%

How did CCc1nc2ccccc2c(C(=O)OCc2nnc(-c3ccccc3)o2)c1C do in these assays?
12-hLO inh: -5.1%; NPSR antag: -17.8%[46.1 µM]; IMPase cell inh: 2.2; ALDH1A1 inh: inconclusive; IMPase Li cell: 20.5%[38.3 µM]; HPGD inh: 20µM*

Results for CC(=O)NCCNc1nc(-c2ccc(C(=O)N(C)C)cc2)nc2ccccc12 ?
ALDH1A1 inh: 17.4%; IMPase Li cell: -9.8%

How did Cc1ccc(-c2cc(-c3ccccc3C)[nH]n2)c(O)c1 do in these assays?
12-hLO inh: -28.6%; NPSR antag: inconclusive; IMPase cell inh: 9.7; ALDH1A1 inh: 0.7%; IMPase Li cell: 24.3%; HPGD inh: 10µM*

What do the screens show for `CCCN(Cc1cc2cc(C)ccc2[nH]c1=O)C(=O)c1ccccn1`?
NPSR antag: 9.0%

How did COc1ccccc1N=C1SC(C(=O)Nc2ccccc2OC)CC(=O)N1C (stereo not drawn) do in these assays?
IMPase cell inh: -2.2

Results for O=C(CCCCn1c(=O)[nH]c2ccsc2c1=O)NCC1CCCO1 (stereo not drawn) ?
12-hLO inh: 3.4%; NPSR antag: 0.3%[46.1 µM]; IMPase cell inh: -2.1; ALDH1A1 inh: -0.9%; IMPase Li cell: 25.7%[38.3 µM]; HPGD inh: 25.1µM*

Results for Cc1cc(Oc2ccc(=O)n(C)n2)nc(SCC(N)=O)n1 ?
NPSR antag: 10.5%

What do the screens show for `N#Cc1c(/N=C/c2cccs2)sc2c1CCC2`?
12-hLO inh: -7.3%; NPSR antag: -20.0%[46.1 µM]; IMPase cell inh: -11.4; ALDH1A1 inh: inconclusive; IMPase Li cell: 24.9%[38.3 µM]; HPGD inh: 20µM*

How did O=C(CCC1CCCC1)Nc1ccccc1-c1ccccc1 do in these assays?
12-hLO inh: -2.7%; NPSR antag: inconclusive; ALDH1A1 inh: 20µM*; IMPase Li cell: 14.4%; HPGD inh: -8.1%

What do the screens show for `O=C(c1ccc(NS(=O)(=O)c2ccccc2)cc1)N1CCCC1`?
12-hLO inh: -2.9%; NPSR antag: 3.0%[46.1 µM]; IMPase cell inh: 2.5; ALDH1A1 inh: inconclusive; IMPase Li cell: 28.9%[38.3 µM]; HPGD inh: 17.8µM*

Results for COC(=O)c1ccc(NC(=S)NNC(=O)c2ccccc2)cc1 ?
NPSR antag: 11.2%; ALDH1A1 inh: 8.91µM*; IMPase Li cell: 4.4%

Results for O=C(CSc1nc2ccccc2c(=O)n1CC1CCCO1)NCC1CCCO1 (stereo not drawn) ?
12-hLO inh: -1.5%; NPSR antag: -5.1%[46.1 µM]; IMPase cell inh: -9.2; ALDH1A1 inh: -5.6%; IMPase Li cell: -8.4%[38.3 µM]; HPGD inh: -4.0%

What do the screens show for `O=C(NC(Cc1ccc2c(c1)OCO2)C(=O)N1CCCC1C(=O)O)c1ccccc1` (stereo not drawn)?
12-hLO inh: 3.0%; NPSR antag: -3.4%[46.1 µM]; IMPase cell inh: -2.9; ALDH1A1 inh: 12.1%; IMPase Li cell: -0.2%[38.3 µM]; HPGD inh: -2.7%

How did COc1ccc(/C(N)=N/OC(=O)c2ccc(C)c([N+](=O)[O-])c2)cc1OC do in these assays?
12-hLO inh: 2.8%; NPSR antag: -1.3%[46.1 µM]; IMPase cell inh: 0.1; ALDH1A1 inh: 3.4%; IMPase Li cell: 20.2%[38.3 µM]; HPGD inh: -9.6%

What do the screens show for `CCOC(=O)c1c(NC(=O)Nc2ccc(F)cc2)sc2c1CCN(C)C2`?
NPSR antag: inconclusive; ALDH1A1 inh: -6.5%

Results for Cc1ccc(C(=O)CSc2nnc(CNc3nc(-c4ccccc4)cs3)n2C)cc1 ?
12-hLO inh: -8.3%; NPSR antag: -17.1%[46.1 µM]; IMPase cell inh: -0.5; ALDH1A1 inh: 14.1µM*; IMPase Li cell: -5.0%[38.3 µM]; HPGD inh: -20.6%

How did CC(C)/C=C1\CCCCC1N(C)C(=O)NC(C)C (stereo not drawn) do in these assays?
12-hLO inh: -1.5%; NPSR antag: -5.5%[46.1 µM]; IMPase cell inh: 0.1; ALDH1A1 inh: 0.8%; IMPase Li cell: 27.8%[38.3 µM]; HPGD inh: -0.8%

Results for Cc1ccccc1C(=O)NC(=S)Nc1ccccc1C(F)(F)F ?
12-hLO inh: inconclusive; NPSR antag: -14.7%[46.1 µM]; IMPase cell inh: -0.8; ALDH1A1 inh: 12.6µM*; IMPase Li cell: 5.8%[38.3 µM]; HPGD inh: -6.7%

What do the screens show for `N=c1c2c(n(Cc3ccc(Cl)cc3)c3c1CCC3)CCC2`?
12-hLO inh: 10.1%; NPSR antag: 11.0%[46.1 µM]; IMPase cell inh: -0.3; ALDH1A1 inh: -3.3%; IMPase Li cell: 8.4%[38.3 µM]; HPGD inh: -29.8%

What do the screens show for `Cc1onc(-c2ccccc2)c1C(=O)NCC1COc2ccccc2O1` (stereo not drawn)?
12-hLO inh: -4.0%; NPSR antag: -5.2%[46.1 µM]; IMPase cell inh: 8.3; ALDH1A1 inh: -6.6%; IMPase Li cell: 24.4%[38.3 µM]; HPGD inh: -9.6%

Results for O=[N+]([O-])c1cccc(/C=N/n2c(-c3cccnc3)n[nH]c2=S)c1 ?
12-hLO inh: -0.9%; NPSR antag: -11.1%; ALDH1A1 inh: 10µM*; IMPase Li cell: -0.1%; HPGD inh: 20µM*

What do the screens show for `CCC(=O)Nc1cc(ON=C(C)C)cc([N+](=O)[O-])c1`?
12-hLO inh: -4.3%; NPSR antag: 12.2%; ALDH1A1 inh: -7.0%; IMPase Li cell: -0.8%; HPGD inh: -0.8%

How did Cc1cc(C)c(C#N)c(OCC(=O)c2ccccc2)n1 do in these assays?
12-hLO inh: -9.1%; NPSR antag: -12.9%[46.1 µM]; IMPase cell inh: 4.6; ALDH1A1 inh: 6.31µM*; IMPase Li cell: 20.6%[38.3 µM]; HPGD inh: 22.4µM*

How did C=CCc1ccc(OCC(O)CO)c(OC)c1 (stereo not drawn) do in these assays?
12-hLO inh: 4.7%; NPSR antag: 4.0%[46.1 µM]; IMPase cell inh: -1.5; ALDH1A1 inh: -11.7%; IMPase Li cell: 29.1%[38.3 µM]; HPGD inh: -12.2%

Results for O=C(NCc1ccco1)c1cccc(-c2nnc(-c3ccccc3)o2)c1 ?
12-hLO inh: -6.5%; NPSR antag: -23.3%[46.1 µM]; IMPase cell inh: 22.8; ALDH1A1 inh: inconclusive; IMPase Li cell: 38.4%[38.3 µM]; HPGD inh: 12.6µM*

What do the screens show for `COc1cccc(-c2nnc(SCCC(=O)O)n2C)c1`?
12-hLO inh: 3.0%; NPSR antag: 13.0%[46.1 µM]; IMPase cell inh: -3.2; ALDH1A1 inh: -0.6%; IMPase Li cell: 11.0%[38.3 µM]; HPGD inh: -14.2%

Results for O=C1/C(=C\c2ccccn2)SC(=S)N1Nc1ncc(C(F)(F)F)cc1Cl ?
12-hLO inh: -15.4%; NPSR antag: inconclusive; IMPase cell inh: -17.9; ALDH1A1 inh: inconclusive; IMPase Li cell: 7.6%[38.3 µM]; HPGD inh: 31.6µM*

High-throughput results: PubChem BioAssay, National Center for Advancing Translational Sciences (NCATS)
